From PubChem BioAssay AID2132 (NMMLSC, 2009)
Values without a mark were called inactive. The source made the active and inactive calls.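 How the source made its calls: active means inhibition above 20%; inactive means the rest.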 Peptide text beside a SMILES is read from it. * marks the point of attachment. Cbz = O=C(OCc1ccccc1)*

Experiment: inhibition of 26S proteasome fluorogenic peptide cleavage, counter-screen for 26S proteasome disassembly project, biochemical, fluorogenic peptides, secondary (AID 2132)
Conditions: yeast 26S proteasome, fluorogenic peptide cleavage rate; with Ac-nLPnLD-amc; at 100 µM; active compounds read high

Row | SMILES | inhibition
1 | CC(=O)N1C(=O)C(=C2C=C(C)OC(C)=C2)c2ccccc21 | 20%
2 | CC(C)C[C@@H](C=O)NC(=O)[C@H](CC(C)C)NC(=O)[C@H](CC(C)C)NC(=O)OCc1ccccc1 (Cbz-Leu-Leu-Leu-aldehyde) | 27% (active)
